# This is a sample that favours compounds with a hit; in the whole collection about 4.7% have one here.
# TRHR enhancer = allosteric enhancers of human TRH receptor; AID 493056; TRHR cells, fluo-8 calcium fluorescence, EC20 TRH enhancement; actives 0.66% (n = 360,000); P34981; enhancement, % at 2 µM; in the data active = enhancement above about 30%; also: 0% is about no effect
#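 TRHR-expressing cells loaded with fluo-8 calcium dye were read kinetically (ex 480/em 530) during compound addition, then stimulated with an EC20 of TRH (10 nM final). Enhancement of the Gq-mediated intracellular calcium response was scored.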
# D1 ag = human D1 receptor agonism; P21728; HEK293 T-REx D1 cells, calcium flux, agonist mode; activation, % at 2 µM; actives 1% (n = 360,000); also: 0% is about no effect
# Target sequence (P21728 whole entry, looked up): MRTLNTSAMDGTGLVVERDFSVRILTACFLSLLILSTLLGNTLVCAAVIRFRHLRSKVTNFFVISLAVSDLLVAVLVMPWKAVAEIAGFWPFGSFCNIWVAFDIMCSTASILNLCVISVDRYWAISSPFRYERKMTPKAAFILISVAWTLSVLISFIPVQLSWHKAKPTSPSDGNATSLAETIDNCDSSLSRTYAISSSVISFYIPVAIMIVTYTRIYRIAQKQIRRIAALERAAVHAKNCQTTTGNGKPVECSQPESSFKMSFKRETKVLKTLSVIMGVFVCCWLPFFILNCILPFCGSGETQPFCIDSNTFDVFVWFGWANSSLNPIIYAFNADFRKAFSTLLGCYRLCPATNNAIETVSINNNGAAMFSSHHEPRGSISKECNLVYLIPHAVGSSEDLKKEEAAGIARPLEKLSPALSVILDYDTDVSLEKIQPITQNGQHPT
#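 Inducible HEK293 T-REx D1 cells, force-coupled to calcium signalling, were plated at 4000 cells/well with tetracycline and held overnight at 30 C. After no-wash calcium dye loading, compound-evoked calcium rise over 180 s flagged agonists.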
# D1 PAM = human D1 dopamine receptor positive modulation. P21728. HEK293 TREx D1 cells, calcium flux, dopamine EC20 potentiation. potentiation, % at 10 µM. actives 0.036% (n = 360,000). AID 504651; in the data active = potentiation above about 30%; also: 0% is about no effect
# D1 antag = antagonists of human D1 dopamine receptor; HEK293 TREx D1 cells, calcium flux, dopamine EC80; active compounds read low; actives 3.2% (n = 360,000); activity change, negative = inhibition, % at 10 µM; P21728; in the data active = activity change below about -30%; also: % is scaled to controls: 0 for no effect and ±100 for the full control effect
#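 HEK293 T-REx cells expressing inducible, force-coupled D1 receptor; no-wash Ca dye, 30–90 min RT. Cmpd → 180 s read at 1 Hz → EC80 DA → 180 s read.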
# TRHR agonist = TRH receptor (human) agonism. TRHR cells, calcium flux fluo-8, FDSS agonist mode. activation, % at 2 µM. actives 0.18% (n = 360,000). AID 493084; also: 0% is about no effect
#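 Fluo-8-loaded TRHR cells; 10 s baseline, compound added, kinetic Ca2+ fluorescence read 1/s, agonist mode.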
# * marks the source's active call; other numbers are inactive results; x = no result shown. Rule as the data show it, unless noted: active = activation above about 30%; inactive = the rest.
SMILES,TRHR enhancer,D1 ag,D1 PAM,D1 antag,TRHR agonist
Cc1cc(=O)n(CC(=O)Nc2ccc([N+](=O)[O-])cc2)c(-n2nc(C)cc2C)n1,-7,-3,-2,x,0
C/C=C/c1ccc(OC(C)=O)c(OC)c1,2,-4,-1,9,-1
CCCc1cc(=O)[nH]c2nnc(SCC)n12,6,-4,0,x,0
COC(=O)c1ccc(NC(=O)Cc2coc3cc(C)ccc23)cc1,-1,11,-3,-22,0
CC1CCC(NC(=O)CN(C)S(=O)(=O)c2ccc3c(c2)CCC(=O)N3)CC1 (stereo not drawn),2,3,-2,-31*,0
CCCN1C2CCCC1CC(NC(=O)c1ccccc1OC)C2 (stereo not drawn),-3,-3,-4,20,0
COC(=O)c1c(-c2cccs2)csc1NC(=O)c1cc(OC)c(OC)c(OC)c1,-4,0,0,-66*,1
Cc1sc(NC(=O)c2ccccc2)c(C(c2ccccn2)N2CCN(CCO)CC2)c1C (stereo not drawn),26,108*,-2,-5,0
CCOc1ccc(NC(=O)Cn2nc(Cc3ccncc3)c3ccccc3c2=O)cc1,38*,0,-1,-4,-2
CCOC(=O)C1=C(COC(=O)c2ccc(OC)c(OC)c2OC)NC(=O)NC1C (stereo not drawn),-5,11,-3,-44*,-1
CN(Cc1ccco1)c1ncnc2ccc(-c3cccc(Cl)c3)cc12,-4,4,-6,4,1
COc1cc(OC)c(NS(=O)(=O)c2c(C(=O)N3CCC(C)CC3)c(C)n(C)c2C)cc1Cl,-7,0,2,-20,0
N#Cc1cc(N)ccc1Sc1ccc(Cl)cc1,-5,1,-9,-32*,-1
COc1cc(C(=O)Nc2ccc(C(=O)NCC3CCCO3)cc2)cc(OC)c1OC (stereo not drawn),4,2,-1,-4,0
Cc1cc2c(s1)c1cnn(Cc3cccc(Br)c3)c(=O)c1n2C,1,-1,1,-13,-2
CCN(C(=O)CSc1ncc(S(=O)(=O)c2ccc(C)c(Cl)c2)c(=O)[nH]1)c1cccc(C)c1,16,0,1,4,1
N#Cc1ccc(NC(=O)Nc2ccc(Oc3ccc(NC(=O)Nc4ccc(C#N)cc4)cc3)cc2)cc1,37*,16,-4,11,0
CN(c1ccc(C(=O)N2CCCCC2)cc1)S(=O)(=O)c1ccccc1,12,17,4,-36*,0
O=C(NCCCN1CCN(c2ccccc2F)CC1)C1CCN(S(=O)(=O)N2CCOCC2)CC1,8,9,-10,-88*,0
O=S(=O)(NCc1ccco1)c1cccc(S(=O)(=O)N2CCCCC2)c1,32*,2,5,-4,0
COc1ccc(C(=O)NCc2ccncc2)cc1S(=O)(=O)N1CCOCC1,-5,4,x,-48*,0
O=C(Nc1ccc(F)cc1C(F)(F)F)C1CCN(c2ncccn2)CC1,6,3,4,-6,0
CCOc1ccc(OCCCCNC(C)(C)C)cc1,-2,8,-6,-81*,-2
CCc1ccccc1N1CC(c2nc3ccccc3n2CCCCOc2ccccc2OC)CC1=O (stereo not drawn),-18,60*,0,-7,4
COc1ccccc1N1CCN(C(=O)Cn2ncc3ccsc3c2=O)CC1,15,4,-2,-10,-1
SMILES,TRHR enhancer,D1 ag,D1 PAM,D1 antag,TRHR agonist
COC(=O)C1=C(C)N(Cc2ccco2)C(=O)N[C@H]1c1ccccc1,0,-1,1,-49*,0
Cc1cccn2c(=O)nc(SCC(=O)c3ccccc3)nc12,2,-2,-5,-57*,0
Cc1cc2c(s1)c1cnn(Cc3cc(OC(F)(F)F)ccc3F)c(=O)c1n2C,-9,3,6,-14,0
COc1ccc(NC(=O)Nc2ccc3c(c2)CCC3)c(OC)c1,0,-2,-4,x,0
Cc1ccccc1OCC(O)CN(CCO)Cc1ccccc1 (stereo not drawn),-8,1,-1,-47*,0
Cc1cc(C)c2oc(-c3cccc(NC(=O)c4ccc(Br)o4)c3)nc2c1,-1,-1,3,0,0
COc1cccc(CC2(CO)CCCN(C/C=C/c3ccccc3OC)C2)c1 (stereo not drawn),10,33*,-4,19,-1
Cc1ccc(CN(C)C(=O)c2cc(Br)c(Br)s2)o1,25,1,-6,-35*,0
COc1ccc(-c2nc3sc(CCNC(=O)c4ccc(C(C)(C)C)cc4)c(C)n3n2)cc1,6,11,3,x,1
CC1CCN(C(=O)N2c3ccccc3Sc3ccccc32)CC1,13,3,3,22,1
Cc1ccc(OCC(=O)Nc2ccc3nn(-c4ccc(C)cc4)nc3c2)cc1,-6,0,1,-10,0
Cc1ccc(CNC(=O)C(C)OC(=O)c2ccco2)cc1 (stereo not drawn),0,1,-3,-7,0
Cc1ccccc1OCCNc1cc(N2CCN(CCO)CC2)ccc1[N+](=O)[O-],1,33*,-12,-19,1
Cc1cc2c(s1)c1cnn(Cc3cccc(Cl)c3F)c(=O)c1n2C,2,1,6,11,0
COc1cc(C2C=C(C(=O)O)Nc3ncnn32)ccc1O (stereo not drawn),5,4,-3,-10,1
CC(=O)N1CCN(C(=O)c2cc(C)nc3ccccc23)CC1,-4,2,0,11,0
COc1ccc(N(CC(=O)NCc2ccco2)S(C)(=O)=O)cc1Cl,-1,2,-2,-68*,0
Cc1oc(-c2ccc(C(=O)N(C)Cc3ccccc3)cc2)nc1CN1CCc2ccccc21,0,1,-2,7,0
Cc1ccc(OCC(=O)NC(C)c2ccc(Cl)c(Cl)c2)c([N+](=O)[O-])n1 (stereo not drawn),-5,10,-8,-36*,0
Cc1ccc(NC(=O)CSc2nnc(-c3cc4occc4n3C)n2-c2ccccc2C)c(C)c1,-4,0,2,4,0
Cc1ccccc1Oc1ccccc1N,2,0,-5,-31*,0
CC1CC(C)CN(CCCNC(=O)c2cc3c(=O)[nH]c4ccccc4c3n2C)C1 (stereo not drawn),-2,1,-3,7,0
O=C(O)c1ccc(S(=O)(=O)c2ccc3c(c2)C(=O)N(NC(=O)c2ccc(O)cc2)C3=O)cc1,8,0,-3,10,0
CC(C)(C)NC(=O)NC(=O)COC(=O)c1cccc(F)c1,-5,0,1,-7,-1
COc1ccc2c(c1OC)C(=O)OC2CC(=O)O (stereo not drawn),-1,1,0,-30*,1
COC(=O)[C@H]1[C@H]2C[C@@H]3c4[nH]c5cc(OC)ccc5c4CCN3C[C@H]2C[C@@H](OC(=O)c2ccc(N)cc2)[C@@H]1OC,15,3,4,-66*,2
